# Measured values reported in PubChem BioAssay (EPA / NIEHS).
# The source made the active and inactive calls. How the source made its calls: active means hit-call score of the fitted dose curve at least 0.9, where 1 is the maximum; inactive means score below 0.9.
# Assay: ATG_Ets_CIS: Attagene CIS-FACTORIAL HepG2 Assay for human Erythroblast Transformation Specific (ETS) (AID 2282941)
# Conditions: HepG2 ETS cis-reporter transcription, actives raise or lower the signal
# Protocol: ATG_CIS is a cell-based, multiplexed-readout assay that uses HepG2, a human liver cell line, with measurements taken at 24 hours after chemical dosing in a 24-well plate.ATG_Ets_CIS is one of 52 assay component(s) measured or calculated from the ATG_CIS assay. It is designed to make measurements of mRNA induction, a form of inducible reporter, as detected with fluorescence intensity signals by Reverse transcription polymerase chain reaction (RT-PCR) and Capillary electrophoresis technology.Data from the assay component ATG_Ets_CIS was analyzed into 1 assay endpoint. This assay endpoint, ATG_Ets_CIS, was analyzed with bidirectional fitting relative to DMSO as the negative control and baseline of activity. Using a type of inducible reporter, measures of mRNA for gain or loss-of-signal activity can be used to understand the reporter gene at the transcription factor-level as they relate to the gene ETS1. Furthermore, this assay endpoint can be referred to as a primary readout, because this assay has produced multiple assay endpoints where this one serves a reporter gene function. To generalize the intended target to other relatable targets, this assay endpoint is annotated to the dna binding intended target family, where the subfamily is winged helix-turn-helix.
# Human liver HepG2 cells are transiently transfected with multiple reporter transcription units (MRTUs) in 6-well plates using FuGene 6 reagent (Roche; 3 ml FuGene/1 mg DNA). The MRTU constructs are regulated by a cis-regulating element (promoter). […] A major difference between the CIS and TRANS system is that in CIS activities of endogenous TFs are measured, whereas the TRANS assay evaluates changes in activities of exogenous, chimeric NR-Gal4 proteins. […] At the end of 24 hour incubation, total RNA was isolated using TriZol reagent (Invitrogen). The isolated RNA is then reverse-transcribed using oligo(dT) primer and Mo-MLV reverse transcriptase (Invitrogen) with DNAse I (Ambion) treatment for 30 min. The one-tenth of the produced cDNA was amplified by PCR using Taq DNA polymerase (Invitrogen) and two reporter sequence-specific primers. The PCR products were fluorescently labeled by primer extension with 6-arboxyfluorescein (6-FAM) 5'-labeled reporter sequence-specific primer (2 min at 95 C, 20 s at 68 C and 10 min at 72 C) and these products were digested with 5U of HpaI (New England Biolabs) for 2h at 37 C. The fragments were purified using Qiaquick PCR columns (Qiagen), analyzed on an ABI 3130xL genetic analyzer (Applied Biosystems) with peak positions identified by using a set of X-rhodamine (ROX)-labeled MapMarker1000 molecular weight standards (BioVentures). The raw capillary electrophoresis data was processed using Attagraph software (Attagene).
Compound,outcome,AC50
CN/C(=N\[N+](=O)[O-])NCc1cnc(Cl)s1,inactive,–
CCCCC(C#N)(Cn1cncn1)c1ccc(Cl)cc1 (stereo not given),inactive,–
CCCN(CC)CC1COC2(CCC(C(C)(C)C)CC2)O1 (stereo not given),inactive,–
CCN(CC)c1nc(C)cc(OP(=S)(OC)OC)n1,inactive,–
CC(C)Nc1nc(Cl)nc(NC(C)C)n1,inactive,–
CC(C)Oc1cccc(NC(=O)c2ccccc2C(F)(F)F)c1,inactive,–
CCSC(=O)N1CCCCCC1,inactive,–
CS(=O)(=O)c1ccc(C(=O)C2C(=O)CCCC2=O)c([N+](=O)[O-])c1,inactive,–
CS(=O)(=O)c1cc(C(F)(F)F)ccc1C(=O)c1cnoc1C1CC1,inactive,–
COP(=S)(OC)Oc1ccc([N+](=O)[O-])c(C)c1,inactive,–
CC(C)(C)C(=O)C(Oc1ccc(Cl)cc1)n1cncn1 (stereo not given),inactive,–
COc1cc(OC)nc(NC(=O)NS(=O)(=O)c2ncccc2OCC(F)(F)F)n1,inactive,–
Clc1nc(Cl)nc(Nc2ccccc2Cl)n1,inactive,–
C=C(C)CN(CC)c1c([N+](=O)[O-])cc(C(F)(F)F)cc1[N+](=O)[O-],inactive,–
COCc1cnc(C2=NC(C)(C(C)C)C(=O)N2)c(C(=O)O)c1 (stereo not given),inactive,–
CC(C)C1(C)N=C(c2ncccc2C(=O)O)NC1=O (stereo not given),inactive,–
O=c1n(Cl)c(=O)n(Cl)c(=O)n1Cl,inactive,–
CC1(C)C(C(=O)OC(C#N)c2cccc(Oc3ccccc3)c2)C1(C)C (stereo not given),inactive,–
COCC(C)N(C(=O)CCl)c1c(C)csc1C (stereo not given),inactive,–
CCN(CC)C(=O)C(C)Oc1cccc2ccccc12 (stereo not given),inactive,–

Compound,outcome,AC50
COc1ccc(-c2ccccc2)cc1NNC(=O)OC(C)C,inactive,–
COC(=O)NC(=S)Nc1ccccc1NC(=S)NC(=O)OC,inactive,–
Nc1cnn(-c2ccccc2)c(=O)c1Cl,inactive,–
CCOC(=O)C(C)OC(=O)c1cc(Oc2ccc(C(F)(F)F)cc2Cl)ccc1[N+](=O)[O-] (stereo not given),inactive,–
Clc1cccc(C(Cl)(Cl)Cl)n1,inactive,–
CCOc1nc(C(Cl)(Cl)Cl)ns1,inactive,–
N#CN=C1SCCN1Cc1ccc(Cl)nc1,inactive,–
CCOc1cc(C(C)(C)C)ccc1C1COC(c2c(F)cccc2F)=N1 (stereo not given),inactive,–
Cc1cc(C)nc(Nc2ccccc2)n1,inactive,–
CSC(=O)c1c(C(F)F)nc(C(F)(F)F)c(C(=O)SC)c1CC(C)C,inactive,–
CNC(=O)N(C)c1nnc(C(C)(C)C)s1,inactive,–
O=C(Nc1ccccc1-c1ccc(Cl)cc1)c1cccnc1Cl,inactive,–
CC1(C)CON(Cc2ccccc2Cl)C1=O,inactive,–
COC(=O)c1c(C(F)F)nc(C(F)(F)F)c(C2=NCCS2)c1CC(C)C,inactive,–
N#Cc1c[nH]cc1-c1cccc2c1OC(F)(F)O2,–,29 µM (active)
CN=C=S,inactive,–
CCCCOCN(C(=O)CCl)c1c(CC)cccc1CC,inactive,–
CC(C)NC(=O)N1CC(=O)N(c2cc(Cl)cc(Cl)c2)C1=O,inactive,–
Cn1c(-c2ccccc2)cc(-c2ccccc2)[n+]1C,inactive,–
COC(=O)N(C(=O)N1CO[C@@]2(C(=O)OC)Cc3cc(Cl)ccc3C2=N1)c1ccc(OC(F)(F)F)cc1,inactive,–
